{"source": "PubChem BioAssay AID1347172", "about": "(National Center for Advancing Translational Sciences (NCATS), 2019)", "note": "Records with an inconclusive call do not appear. Entries that show only a call come without a potency. Activity calls are given as the source filed them. Calls come from the whole dose curve; as a rule, active = well fitted inhibition curve with a large enough effect; inconclusive = small, poorly fitted or top-dose-only effect; inactive = flat fitted curve, though single readings scatter."}
{"test": "Secondary qRT-PCR qHTS assay for selected Zika virus inhibitors", "conditions": "Vero cells ZIKV infection, NS5 RNA qRT-PCR, 24 h; series mostly up to 32.6 µM", "excerpt": "Assay Submitters (PI): Avindra Nath, Ph.D., National Institute of Neurological Disorders and Stroke (NINDS), Bethesda, MD Radhakrishnan Padmanabhan, Ph.D., Georgetown University (GU), Washington D.C. Zika Virus causes congenital defects, including microcephaly and is associated with Guillain-Barre syndrome, eningoencephalitis and myelitis in infected adult. […] Using a target-based approach, we hope to establish a screening paradigm to uncover novel, cell-active NS2B-NS3 protease (Zika Virus) specific inhibitors from NCATS' collection of small molecules using qHTS. […] Four assay panel was created to identify potential Zika Virus inhibitors. Namely, (1) GU unlinked NS2B-NS3 AMC tagged protease qHTS, (2) GU unlinked NS2B-NS3 Rhodamine tagged protease qHTS, (3) NINDS linked NS2B-NS3 AMC tagged protease qHTS, (4) NINDS linked NS2B-NS3 Rhodamine tagged protease qHTS. Inhibitors of the Zika virus primary screens are confirmed using qRT-PCR secondary assays, qRT-PCR mCherry orthogonal assay, and qRT-PCR viability counterscreen. Early Translation Branch (ETB) National Center for Advancing Translational Sciences (NCATS), Rockville, MD National Institute of Health (NIH), Bethesda, Maryland\n384-well ZIKV qRT-PCR Assay: Vero cells were treated with the indicated compounds at different concentrations, infected with ZIKV (MOI=1) and incubated at 37 degrees C for 3 hours to permit virus invasion. After 3 hr, supernatant was removed, and cells were washed once to remove extracellular virus. After a further 21 hr incubation, infected cells were washed three times with cold PBS (4 degrees C). Plates were then process using the TaqmanGene Expression Cells-to-Ct Kit (ThermoFisher Scientific) following the manufactures protocol. Primers directed to the NS5 sequence (F-[…]; R-GCTCGGCCAATCAGTTCA) along with Taqman probe (FAM-[…]-BHQ; Biosearch Technologies) were used to quantify drug inhibition of viral load. Reactions were run at initial 95 degrees C for 10 min, then 40 cycles of 95 degrees C for 20 sec and 60 degrees C for 40 sec using a LightCycler 480 (Roche). Relative viral copy numbers were generated by normalizing to cells treated with vehicle."}
{"smiles": "O=C(O)Cc1cccc(OCCCN(Cc2cccc(C(F)(F)F)c2Cl)CC(c2ccccc2)c2ccccc2)c1", "Potency": "14.1 µM (active)"}
{"smiles": "O=C(O)C1(Cc2cccc(Nc3nccs3)n2)CCC(Oc2cccc(Cl)c2F)CC1", "note": "(stereo not given)", "Potency": "inactive"}
{"smiles": "CC1(C)CC[C@]2(C(=O)O)CC[C@]3(C)C(=CCC4[C@@]5(C)C[C@@H](O)[C@H](O)C(C)(C)C5CC[C@]43C)C2C1", "note": "(stereo not given in full)", "Potency": "inactive"}
{"smiles": "Cc1ccc2[nH]c(=O)c(C3=NN(C(=O)CCC(=O)O)C(c4ccc(Br)cc4)C3)c(-c3ccccc3)c2c1", "note": "(stereo not given)", "Potency": "inactive"}
{"smiles": "CC(C)(Sc1ccc(CCN(CCCCC2CCCCC2)C(=O)NC2CCCCC2)cc1)C(=O)O", "Potency": "inactive"}
{"smiles": "Cc1ccn(-c2ccc(-c3ncco3)cc2)c(=O)c1-c1ccc2nc(N)ncc2c1", "Potency": "inactive"}
{"smiles": "O=C(O)c1ccc(O)c2ncc(N3CCCN(CCc4cccc5ccccc45)CC3)cc12", "Potency": "inactive"}
{"smiles": "CO[C@H]1C[C@@H](O[C@@H]2/C(C)=C/C[C@@H]3C[C@@H](C[C@]4(CC[C@H](C)[C@@H](C5CCCCC5)O4)O3)OC(=O)[C@@H]3C=C(C)/C(=N/O)[C@H]4OC/C(=C\\C=C\\[C@@H]2C)[C@]43O)O[C@@H](C)[C@H]1O", "Potency": "3.98 µM (active)"}
{"smiles": "N#CC1(c2cccc(C(=O)Nc3cc(Oc4ccc5nc(NC(=O)C6CC6)sc5n4)ccc3F)c2Cl)CC1", "Potency": "inactive"}
{"smiles": "O=C(O)Cn1nnc(-c2cc(N3CCC(Oc4cc(F)ccc4Br)CC3)no2)n1", "Potency": "inactive"}
{"smiles": "CC(C)=CCc1c2c(c3occ(-c4ccc(O)c(O)c4)c(=O)c3c1O)C=CC(C)(C)O2", "Potency": "4.47 µM (active)"}
{"smiles": "O=C1NC(=O)/C(=C/c2cccc(C(F)(F)F)c2)S1", "Potency": "inactive"}
{"smiles": "Oc1c(Cl)cc(Cl)c(Cl)c1Cc1c(O)c(Cl)cc(Cl)c1Cl", "Potency": "35.5 µM (active)"}
{"smiles": "O=C1NC(=O)/C(=C/c2ccc3c(c2)OC(F)(F)O3)S1", "Potency": "inactive"}
{"smiles": "COc1cc(C(=O)NS(=O)(=O)c2ccccc2C)ccc1Cc1cn(C)c2ccc(NC(=O)OC3CCCC3)cc12", "Potency": "inactive"}
{"smiles": "CC(=O)OC12CC(C)C(OC(=O)c3ccccc3)C1/C=C(/C)C(OC(=O)c1ccccc1)CC(=O)C(C)(C)/C=C/C(C)C2=O", "note": "(stereo not given)", "Potency": "inactive"}
{"smiles": "N#Cc1ccc(N2N=C3c4ccc(C(=O)O)cc4CC[C@@H]3[C@@H]2C2CCCC2)cc1Cl", "Potency": "inactive"}
{"smiles": "COc1ccccc1-c1cccc(-c2c(O)c3cc(C#N)c(Cl)cc3[nH]c2=O)c1", "Potency": "inactive"}
{"smiles": "O=C(O)c1ccc(CCCc2ccc(OCCc3ccc(F)cc3)cc2)o1", "Potency": "inactive"}
{"smiles": "CC(C)c1cc(C(C)C)c(CC(=O)NS(=O)(=O)Oc2c(C(C)C)cccc2C(C)C)c(C(C)C)c1", "Potency": "10 µM (active)"}
{"smiles": "Cc1cc(C(C#N)c2ccc(Cl)cc2)c(Cl)cc1NC(=O)c1cc(I)cc(I)c1O", "note": "(stereo not given)", "Potency": "22.4 µM (active)"}
{"smiles": "Cc1nc(C2CCCCC2)c(-c2ccc(S(N)(=O)=O)c(F)c2)o1", "Potency": "inactive"}
{"smiles": "CN(C)[C@@H]1C(=O)C(C(N)=O)=C(O)[C@@]2(O)C(=O)C3=C(O)c4c(O)ccc(Cl)c4[C@@H](O)[C@H]3C[C@@H]12", "Potency": "inactive"}
{"smiles": "CCOC(=O)c1ccc(N2C(=O)c3n[nH]c(-c4cccs4)c3C2c2ccc(C(C)(C)C)cc2)cc1", "note": "(stereo not given)", "Potency": "3.55 µM (active)"}
{"smiles": "CC1(C)CCC(C)(C)c2cc3c(cc21)Sc1ccccc1N=C3c1ccc(C(=O)O)cc1", "Potency": "inactive"}
{"smiles": "COc1ccc(NS(=O)(=O)c2ccc(NS(=O)(=O)c3ccc4c(c3)OCCO4)cc2)cc1", "Potency": "inactive"}
{"smiles": "CCOc1ccc(-c2cc(NC(=O)c3c(F)cccc3F)c(C(=O)O)s2)cc1", "Potency": "inactive"}
{"smiles": "CCc1oc2ccccc2c1C(=O)c1cc(Br)c(O)c(Br)c1", "Potency": "inactive"}
{"smiles": "O=C(O)c1ccc(-n2nc(-c3ccccc3O)nc2-c2ccccc2O)cc1", "Potency": "inactive"}
{"smiles": "CCOC(=O)c1ccc(NC(=O)CSc2nc(-c3ccc(F)cc3)cc(C(F)(F)F)c2C#N)cc1", "Potency": "inactive"}
